# MCF10A rereplic: DNA re-replication induction in MCF 10a cells; AID 624296; Potency, µM (highest dose often 46.1 µM), for inactives: at the top dose activity, positive = re-replication, most hits filed as activators; MCF 10A DNA re-replication, Hoechst nuclear intensity, 48 h; actives 2.9% (n = 350,000); also: % of control where 0% means no effect; nearly all actives have a fitted effect of over 50% in size
# KB-3-1 cytotox: KB-3-1 parental cell cytotoxicity. KB-3-1 viability, CellTiter-Glo ATP luminescence, 72 h. Potency, µM (top dose mostly 46.1 µM), most hits filed as cytotoxic. actives 1.4% (n = 400,000). AID 1347075; also: % is scaled to controls: 0 for no effect and ±100 for the full control effect; nearly all actives have a fitted effect of over 60% in size
#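 KB-3-1 cells, DMEM (no phenol red) + 10% FBS; compound by pin transfer, 72 h, 37 °C. Readout: CellTiter-Glo luminescence after 10 min. Data normalized, curve-fitted.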
# SW480 rereplic: DNA re-replication induction in SW480 cells; Potency, µM (top dose mostly 46.1 µM), for the others: at the top dose re-replication activation, usual class: activators; SW480 DNA re-replication, Hoechst DNA content imaging, 48 h; actives 1.8% (n = 340,000); also: % of control where 0% means no effect; nearly all actives have a fitted effect of over 55% in size
#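 DNA re-replication was detected as more nuclei of elevated Hoechst intensity after 48 hr exposure to compound (23 nL pinned per well of 250 cells).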
# KB-V1 cytotox: kills drug-selected multidrug resistant KB-V1 cells; KB-V1 MDR cells viability, CellTiter-Glo, 72 h; Potency, µM (titrated, usually from 46.1 µM), hits mostly cytotoxic; actives 3.4% (n = 400,000); also: % is scaled to controls: 0 for no effect and ±100 for the full control effect; nearly all actives have a fitted effect of over 60% in size
#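 Drug-selected KB-V1 cells, grown in DMEM lacking phenol red with 10% FBS, receive compound titrations; after three days at 37 degrees C, surviving cell ATP is quantified by CellTiter-Glo luminescence and responses normalized and curve-fitted.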
# TSG101-PTAP inh: blocks PTAP/TSG101 interaction to inhibit HIV-1 budding; Q99816; Fluorescence polarization, FITC-PTAP peptide / Tsg101 binding; Potency, µM (highest dose often 115 µM), for the others: top-dose activity change, negative = inhibition, hits mostly inhibitors; 340,000 tested, under 10 active; active = well fitted inhibition curve with a large enough effect in the main read-out, with a control signal flat, not every such curve was filed as active; inconclusive = small, poorly fitted or top-dose-only effect, or effect the other way, or a change in a side signal; inactive = no such curve, though single readings can be large or run the other way; also: % of control where 0% means no effect
# Target sequence (Q99816 whole entry, looked up): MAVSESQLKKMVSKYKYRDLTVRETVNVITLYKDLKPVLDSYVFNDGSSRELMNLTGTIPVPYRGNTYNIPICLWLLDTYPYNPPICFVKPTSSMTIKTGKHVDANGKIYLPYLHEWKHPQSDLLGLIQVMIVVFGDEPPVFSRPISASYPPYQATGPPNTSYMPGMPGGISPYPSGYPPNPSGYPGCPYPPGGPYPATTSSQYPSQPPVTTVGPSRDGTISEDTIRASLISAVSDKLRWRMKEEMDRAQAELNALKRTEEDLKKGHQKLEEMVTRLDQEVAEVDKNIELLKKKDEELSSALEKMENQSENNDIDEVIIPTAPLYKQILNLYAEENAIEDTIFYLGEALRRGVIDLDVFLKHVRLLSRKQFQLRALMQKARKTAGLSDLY
#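 Fluorescence polarization binding of Tsg101 binding domain (10 uM final) to FITC-labeled PTAP peptide (50 nM final) in HEPES pH 7.5 buffer with NaCl, Tween 20, EDTA, TCEP. Compounds added before peptide; binding 20 min at RT.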
# PINK1 modulator: PINK1 expression modulation | Potency, µM (highest dose often 76.6 µM), without a hit: at the top dose activation (PINK1 increase), most hits filed as activators | PINK1 immunofluorescence, high-content cytometry, 24 h | AID 624263 | actives 0.2% (n = 410,000); active = well fitted activation curve with a large enough effect; inconclusive = small, poorly fitted or top-dose-only effect; cell line not stated here; also: % of control where 0% means no effect; nearly all actives have a fitted effect of over 65% in size
#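 A stable cell line was treated with compounds at 5 concentrations for 24 hours, with CCCP as control. PINK1 levels and mitochondrial localization were measured by immunofluorescence with mitochondrial, cell and nuclear markers after fixation, read by laser-scanning cytometry.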
# * marks the source's active call; other numbers are inactive results; i = inactive; ? = inconclusive; . = no result given; ! = repeats disagree; [ ] = dose if it differs, or a comment. Most compounds without a hit are left out; they make up all but 6.8% or so of the library. Unless noted, calls follow the shape of the dose curve; as a rule, active = well fitted curve in the direction sought with a large enough effect; inconclusive = small, poorly fitted or top-dose-only effect, or another doubt; inactive = no such curve, though single readings can be large; an effect the other way counts as inactive or inconclusive. Potency is read from the fitted curve at half-maximal effect.
SMILES,MCF10A rereplic,KB-3-1 cytotox,SW480 rereplic,KB-V1 cytotox,TSG101-PTAP inh,PINK1 modulator
CCC(CC)c1nnc(NC(=O)C2CC(=O)N(c3ccc4c(c3)OCCO4)C2)s1 (stereo unspecified),5%,i,2%,21µM*,1%,2%
O=C(c1ccc2c(c1)N(Cc1ccc(F)cc1)C(=O)c1ccccc1S2=O)N1CCC(Cc2ccccc2)CC1 (stereo unspecified),.,?,.,?,.,0%
COc1ccc(-c2nnn(CC(=O)N(C3CCCCC3)C(C)C(=O)NC3CCCC3)n2)cc1OC (stereo unspecified),9%,i,-15%,2.6µM*,-1%,2%[38.3 µM]
O=C(C#Cc1ccccc1)c1ccco1,?,?,5.8µM*,i,-5%,-1%
O=c1c2ccccc2nc(COc2ccccc2)n1/N=C/c1c[nH]c2ccccc12,27%,i,2%,?,0%,?
O=C(NCCCN1CCN(c2ccccc2F)CC1)c1sc2ncccc2c1-n1cccc1,.,.,.,.,.,0%
Cc1oc2ccc(O)c(CN3CCCC3)c2c1C(=O)Nc1cccc(Cl)c1C,.,i,.,i,.,2%
Cc1ccc(C)c(NC(=O)NNC(=O)c2cc3ccccc3cc2O)c1,15µM*,i,-25%,i,-2%,8%
COc1ccccc1OCCCn1cc(C#N)c2ccccc21,10%,12µM*,-2%,5.2µM*,0%,1%
N#C/C(=C\c1ccccc1OCc1ccc(C(=O)O)cc1)C(=O)Nc1ccc(O)cc1,23µM*,i,3%,i,-2%,2%
CC1CCN(CCCC(=O)c2ccc(F)cc2)CC1,-3%,.,-4%,.,.,.
COc1ccc(NC(=O)c2oc3ccccc3c2NC(=O)C(C)(C)C)cc1,30%,i,14%,9.2µM*,-1%,3%[38.3 µM]
CCN(CC)C(=O)Cn1c(SCCOc2ccc(Cl)cc2)nc2ccccc21,.,i,.,i,.,0%
CC1=C(c2ccc(C(C)C)cc2)S(=O)(=O)N=C1N1CCN(c2ccccc2F)CC1,.,.,.,.,.,-1%
COc1ccccc1CNc1nccn(-c2ccccc2)c1=O,.,i,.,i,.,4%
COc1ccccc1OCC(=O)Nc1cc(Cl)ccc1N1CCCCC1,?,i,12%,15µM*,-5%,5%
O=C(c1ccccc1)c1ccc(OCC(O)CNCc2ccc(F)cc2)cc1 (stereo unspecified),19%,i,5%,23µM*,1%,-3%
O=C(CSCc1cccc(F)c1)N1CCN(c2ccccc2)CC1,-1%,i,0%,21µM*,-11%,3%[38.3 µM]
Cc1cnc(SCC2CCCO2)nc1C1CCCN(Cc2cc3c(cc2Cl)OCO3)C1 (stereo unspecified),.,.,.,.,.,1%
COc1ccc(NC(=O)CCCn2c(=O)c3sccc3n(Cc3ccc(C)cc3)c2=O)cc1,?,i,-2%,i,0%,?
Nc1c(C(=O)Nc2ccccc2)c2nc3ccccc3nc2n1CCCN1CCOCC1,10µM*,i,18µM*,?,-5%,-2%
CCC1(c2ccccc2)NC(=O)N(CC(=O)N2CCc3ccccc32)C1=O (stereo unspecified),3%,i,18%,12µM*,-1%,3%
Nc1ncnc2c1nc(Br)n2C1OC(CO)C(O)C1O (stereo unspecified),.,.,.,.,.,1%
CN(CC1CCCO1)S(=O)(=O)c1ccc(C(=O)Nc2nccs2)cc1 (stereo unspecified),-1%,i,-22%,18µM*,-6%,1%
COc1cc2c(cc1OC)C(c1ccccc1)N(C(=O)CCl)CC2 (stereo unspecified),16µM*,4.1µM*,16µM*,9.2µM*,-6%,-2%
SMILES,MCF10A rereplic,KB-3-1 cytotox,SW480 rereplic,KB-V1 cytotox,TSG101-PTAP inh,PINK1 modulator
COc1ccc(-c2cc(=O)c3ccccc3s2)cc1,-13%,i,-23%,15µM*,-6%,.
COc1ccc(-c2ccc3c(N)c(C(=O)c4ccc(OC)c(OC)c4)sc3n2)cc1,?,i,?,i,1%,14%
Cc1ccc(/C=C/C(=O)N2CCC(c3nc4ccccc4o3)CC2)cc1,.,.,.,.,.,1%
Oc1[nH]c(N=C2N=c3ccccc3=N2)c2ccccc12,?,?,16µM*,?,-1%,-1%
CCCN(Cc1nnc(-c2ccccc2Cl)o1)C(=O)COc1ccc(Cl)cc1,7%,i,-2%,4.1µM*,-7%,1%
CC(C)(C)OC(=O)[C@H](Cc1ccccc1)NC(=O)c1nc[nH]c1C(=O)NC1CCN(C(=O)OC(C)(C)C)CC1,5%,?,-3%,?,-10%,-1%
O=C(O)COCCN1CCN([C@@H](c2ccccc2)c2ccc(Cl)cc2)CC1,-2%[20.6 µM],.,-6%[20.6 µM],.,.,.
COc1ccc(NS(=O)(=O)c2cc(C(=O)O)ccc2C)cc1,3%,i,-6%,i,-2%,-2%[38.3 µM]
O=C(COc1cccc2cccnc12)Nc1cccc(S(=O)(=O)N2CCCC2)c1,4%,i,-16%,?,-1%,0%
CC(C)C(NC(=O)c1ccoc1)c1nnc2n1CCN(C(=O)/C=C/c1ccc(F)cc1)CC2 (stereo unspecified),.,.,.,.,.,-1%
Cc1ccc(-n2c(C)nc3c(cnn3-c3ccccc3C)c2=O)cc1F,.,i,.,i,.,5%
CCc1ccc(NC(=O)CN2C(=O)C(c3ccc(Cl)cc3)=NC23CCCCC3)cc1,.,.,.,.,.,1%
COc1cc([C@@H]2c3cc4c(cc3[C@H](O)[C@H]3COC(=O)[C@@H]23)OCO4)cc(OC)c1OC,.,1.8µM*,.,?,.,7%
